The OligoGym collection

Target: KCND2
Assay: pooled miR-30 sensor sort-seq; sequence = guide strand
Settings: shRNA
Further: reference of the scale not given here.

**Q.** TTCTGAGGCACAACTCTTCAGT was tested. Which sensor-assay potency score (higher = more potent) did it give?
**A.** The sensor-assay potency score (higher = more potent) was -0.605.

**Q.** Which sensor-assay potency score (higher = more potent) does the source give for TTGTGTCGTCGTGAACAGCAGG here?
**A.** Its sensor-assay potency score (higher = more potent) is -0.722.

**Q.** For TTGTATACTACCTTGATGGCTT, which sensor-assay potency score (higher = more potent) is on record?
**A.** Its sensor-assay potency score (higher = more potent) is 0.674.

**Q.** How did the sensor-assay potency score (higher = more potent) turn out when ATTAACAGTTGCAACTTCCATG was run?
**A.** The sensor-assay potency score (higher = more potent) was -0.92.

**Q.** For TTGTTCGTCCACAAACTCGTGA, which sensor-assay potency score (higher = more potent) is on record?
**A.** Its sensor-assay potency score (higher = more potent) is -0.0668.

**Q.** How did the sensor-assay potency score (higher = more potent) turn out when TTGTACTCCTCATAACAGCAGT was run?
**A.** Its sensor-assay potency score (higher = more potent) is -0.753.

**Q.** For TTAAAGATCCTGAAGACCCGGA, which sensor-assay potency score (higher = more potent) is on record?
**A.** Its sensor-assay potency score (higher = more potent) is 0.918.

**Q.** How did the sensor-assay potency score (higher = more potent) turn out when TAGAACACCAGGGCCATCGTGC was run?
**A.** Its sensor-assay potency score (higher = more potent) is -0.481.

**Q.** For TCAGCGAACAGATAGAACCAAA, which sensor-assay potency score (higher = more potent) is on record?
**A.** The sensor-assay potency score (higher = more potent) was -1.25.

**Q.** TTGTCTGTCATCACCAGCCCAA was tested. Which sensor-assay potency score (higher = more potent) did it give?
**A.** Its sensor-assay potency score (higher = more potent) is -0.744.

Target: KCNE1
Assay: as above
Settings: shRNA

**Q.** TTCGAGTGCTCCAGCTTCTTGG was tested. Which sensor-assay potency score (higher = more potent) did it give?
**A.** Its sensor-assay potency score (higher = more potent) is -0.829.

**Q.** With TCGATGTAGACGTTGAATGGGT as the sequence, how does the sensor-assay potency score (higher = more potent) read?
**A.** The sensor-assay potency score (higher = more potent) was -0.608.

**Q.** How did the sensor-assay potency score (higher = more potent) turn out when TTGCCAGGCATCGGACTCGATG was run?
**A.** The sensor-assay potency score (higher = more potent) was -1.64.

**Q.** With TTCTTGGAGCGGATGTAGCTCA as the sequence, how does the sensor-assay potency score (higher = more potent) read?
**A.** Its sensor-assay potency score (higher = more potent) is -0.819.

**Q.** With TTTTCAACGACATAGCACGACC as the sequence, how does the sensor-assay potency score (higher = more potent) read?
**A.** The sensor-assay potency score (higher = more potent) was -1.08.

**Q.** For TCAACGACATAGCACGACCTGT, which sensor-assay potency score (higher = more potent) is on record?
**A.** The sensor-assay potency score (higher = more potent) was -0.979.

**Q.** With TTGTTCTATGGCCAGATGGTTT as the sequence, how does the sensor-assay potency score (higher = more potent) read?
**A.** The sensor-assay potency score (higher = more potent) was -1.5.

**Q.** TCGGACTCGATGTAGACGTTGA was tested. Which sensor-assay potency score (higher = more potent) did it give?
**A.** Its sensor-assay potency score (higher = more potent) is -0.164.

**Q.** How did the sensor-assay potency score (higher = more potent) turn out when TAGAGAAACAGTGAAACAGTGT was run?
**A.** The sensor-assay potency score (higher = more potent) was 0.334.

**Q.** For TTGTCCTTCTCTTGCCAGGCAT, which sensor-assay potency score (higher = more potent) is on record?
**A.** Its sensor-assay potency score (higher = more potent) is -1.07.

**Q.** How did the sensor-assay potency score (higher = more potent) turn out when TTTAGAGAAACAGTGAAACAGT was run?
**A.** Its sensor-assay potency score (higher = more potent) is -0.257.

**Q.** For TCCAGCTTGCCGTCACTGCTGC, which sensor-assay potency score (higher = more potent) is on record?
**A.** Its sensor-assay potency score (higher = more potent) is -1.06.

Target: KCNH5
Assay: as above
Settings: shRNA

**Q.** Which sensor-assay potency score (higher = more potent) does the source give for TTTTCTTGTACAGAAGAACTTC here?
**A.** The sensor-assay potency score (higher = more potent) was 0.0958.

**Q.** Which sensor-assay potency score (higher = more potent) does the source give for TTTGAACAACGTAATATCCTTG here?
**A.** Its sensor-assay potency score (higher = more potent) is -0.17.

**Q.** Which sensor-assay potency score (higher = more potent) does the source give for TTGAACTTCTGGAAGAGCTTTC here?
**A.** The sensor-assay potency score (higher = more potent) was -0.184.

**Q.** Which sensor-assay potency score (higher = more potent) does the source give for TTACATATCAAAATCCATGTGT here?
**A.** The sensor-assay potency score (higher = more potent) was 0.412.

**Q.** Which sensor-assay potency score (higher = more potent) does the source give for TGAGACACTAAAAATATCCTGA here?
**A.** The sensor-assay potency score (higher = more potent) was 0.518.

**Q.** With TTCCACTGTCACAAGAATCTGT as the sequence, how does the sensor-assay potency score (higher = more potent) read?
**A.** Its sensor-assay potency score (higher = more potent) is 0.6.

**Q.** For TTGAACAACGTAATATCCTTGA, which sensor-assay potency score (higher = more potent) is on record?
**A.** The sensor-assay potency score (higher = more potent) was 0.815.

**Q.** TAGAGTTTTAGGAAGTCCCGTA was tested. Which sensor-assay potency score (higher = more potent) did it give?
**A.** Its sensor-assay potency score (higher = more potent) is -0.0513.

**Q.** TTCGTGTTTGACTTCCTGCAGT was tested. Which sensor-assay potency score (higher = more potent) did it give?
**A.** Its sensor-assay potency score (higher = more potent) is -0.357.

**Q.** How did the sensor-assay potency score (higher = more potent) turn out when TAAACAAGACAGCAGATCGATC was run?
**A.** Its sensor-assay potency score (higher = more potent) is -1.19.

**Q.** How did the sensor-assay potency score (higher = more potent) turn out when TATACAAGCAATATCTATGTTT was run?
**A.** Its sensor-assay potency score (higher = more potent) is -0.652.

**Q.** With TTTCTTCACATCACTGATCTTA as the sequence, how does the sensor-assay potency score (higher = more potent) read?
**A.** The sensor-assay potency score (higher = more potent) was 0.0331.

Target: KCNJ11
Assay: as above
Settings: shRNA

**Q.** TAGTCCACAGAGTAACGTCCGT was tested. Which sensor-assay potency score (higher = more potent) did it give?
**A.** The sensor-assay potency score (higher = more potent) was -0.814.

**Q.** For TTTGACGGTGTTGCCAAACTTG, which sensor-assay potency score (higher = more potent) is on record?
**A.** The sensor-assay potency score (higher = more potent) was -0.73.

**Q.** How did the sensor-assay potency score (higher = more potent) turn out when TCATCGGCCAGGTAGGAGGTGC was run?
**A.** The sensor-assay potency score (higher = more potent) was -0.639.

**Q.** With ATGCTTGCTGAAGATGAGGGTC as the sequence, how does the sensor-assay potency score (higher = more potent) read?
**A.** The sensor-assay potency score (higher = more potent) was -1.14.

**Q.** How did the sensor-assay potency score (higher = more potent) turn out when TTGGAGTAGTCCACAGAGTAAC was run?
**A.** The sensor-assay potency score (higher = more potent) was -1.69.

**Q.** For TACAATGGGCACAAAGCGCTGG, which sensor-assay potency score (higher = more potent) is on record?
**A.** The sensor-assay potency score (higher = more potent) was 0.352.
